Pin1 inhibitor: qHTS Assay to Find Inhibitors of Pin1; Peptidyl-prolyl cis-trans isomerase NIMA-interacting 1 (Homo sapiens), Q13526; Pin1 FP peptide displacement, HiFluor488, 10 min; Potency, µM (titrated, usually from 115 µM), for the others: at the top dose activity, negative = inhibition, actives largely listed as inhibitors; actives 0.009% (n = 390,000); AID 504891, 2011; active = well fitted inhibition curve with a large enough effect in the polarisation, with a control signal flat, not every such curve was filed as active; inconclusive = small, poorly fitted or top-dose-only effect, or effect the other way, or a change in a side signal; inactive = no such curve, though single readings can be large or run the other way; the % refers to the polarisation; also: potency is read from the fitted curve at half-maximal effect; % is scaled to controls: 0 for no effect and ±100 for the full control effect
Target sequence (Q13526 whole entry, looked up): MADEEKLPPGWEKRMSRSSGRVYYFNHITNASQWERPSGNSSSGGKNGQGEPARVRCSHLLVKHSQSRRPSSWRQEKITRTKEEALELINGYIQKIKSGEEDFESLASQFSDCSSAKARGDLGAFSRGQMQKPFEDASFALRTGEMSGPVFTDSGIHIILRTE
PTHR1 agonist: qHTS for PTHR1 Agonists: Primary Screen. Parathyroid hormone/parathyroid hormone-related peptide receptor (Homo sapiens), Q03431. HEK293 GP2 PTHR1 cells, GloSensor cAMP luminescence, 1 h. Potency, µM (highest dose often 115 µM), for the others: top-dose activation, most hits filed as activators. actives 0.075% (n = 410,000). AID 743266, 2014; also: potency is read from the fitted curve at half-maximal effect; nearly all actives have a fitted effect of over 55% in size
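HEK-293-derived GP2 cells expressing PTHR1 and a GloSensor cAMP reporter, 3,000/well, plated overnight, given luciferin plus IBMX (each 0.5 mM as added) for 1 h at 37 °C, then compound for 1 h at 37 °C. Luminescence was read after 15 min at room temperature.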
GLP-1R agonist: qHTS of GLP-1 Receptor Agonists. Glucagon-like peptide 1 receptor (Homo sapiens), P43220. HEK293 GLP-1R CRE-luciferase, luminescence, 4-6 h; cells express a hypersensitive GLP-1R form. Potency, µM (top dose mostly 45.6 µM), for inactives: at the highest dose activation, actives largely listed as activators. actives 0.007% (n = 380,000). AID 624172, 2012; also: potency is read from the fitted curve at half-maximal effect; % of control where 0% means no effect
Target sequence (P43220 whole entry, looked up): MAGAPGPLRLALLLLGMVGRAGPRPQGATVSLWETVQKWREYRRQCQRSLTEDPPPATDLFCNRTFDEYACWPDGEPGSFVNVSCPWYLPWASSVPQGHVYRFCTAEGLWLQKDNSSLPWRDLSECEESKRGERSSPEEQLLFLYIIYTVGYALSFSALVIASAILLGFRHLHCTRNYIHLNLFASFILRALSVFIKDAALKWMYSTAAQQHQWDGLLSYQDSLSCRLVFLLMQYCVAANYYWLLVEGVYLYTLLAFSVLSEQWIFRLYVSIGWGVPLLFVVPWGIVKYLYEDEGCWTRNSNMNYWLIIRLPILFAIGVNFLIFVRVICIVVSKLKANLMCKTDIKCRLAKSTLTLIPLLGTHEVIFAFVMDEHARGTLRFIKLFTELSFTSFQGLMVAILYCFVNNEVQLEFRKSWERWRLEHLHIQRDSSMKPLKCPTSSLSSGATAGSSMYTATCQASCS
HEK293 tox: qHTS of GLP-1 Receptor Inverse Agonists: Cytotox Screen | HEK293 cAMP-luciferase reporter cells, luminescence, 24 h | Potency, µM (highest dose often 38.3 µM), for inactives: top-dose activity change, negative = inhibition, most hits filed as inhibitors | actives 0.13% (n = 410,000) | AID 624418, 2012;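 also: loss of luciferase light is scored as toxicity; potency is read from the fitted curve at half-maximal effect; % is scaled to controls: 0 for no effect and ±100 for the full control effect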
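Here, cytotoxicity is scored as loss of luminescence. The MLSMR collection was tested on cells seeded in medium containing 10% Nu serum, with a 24 hr compound exposure preceded by 12 hours of culture.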
miR-21 act: qHTS Assay for Modulators of miRNAs and/orActivators of miR-21; 340,000 tested, under 10 active; Potency, µM (titrated, usually from 38.3 µM), without a hit: top-dose activity change, positive = activation, usual class: activators; HeLa miR-21 FLuc reporter, luciferase, 48 h; AID 2288, 2010;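 also: % of control where 0% means no effect; miR-21 action dims this reporter so a rising signal means less miR-21 action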
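Using DMEM plus 10% FBS, HeLa miR-21-FLuc cells are incubated with test compounds (final up to about 40uM) for 48 hours; firefly luciferase signal is then imaged following reagent-mediated lysis.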
GLP1R inv ag: qHTS of GLP-1 Receptor Inverse Agonists (Inhibition Mode) | actives 1.6% (n = 410,000) | HEK293 GLP-1R CRE-luciferase, luminescence, 24 h; GLP-1R form is constitutively active | AID 624417, 2012 | Glucagon-like peptide 1 receptor (Homo sapiens), P43220 | Potency, µM (series often up to 38.3 µM), inactives show at the highest dose activity change, negative = inhibition, actives largely listed as inhibitors; also: potency is read from the fitted curve at half-maximal effect; % is scaled to controls: 0 for no effect and ±100 for the full control effect; nearly all actives have a fitted effect of over 55% in size
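qHTS in 1536-well format: reporter HEK293 cells expressing constitutive GLP-1R activity in DMEM + 10% Nu serum, 24 hr with compounds at 37 deg C, luminescence read after 12 min with detection reagent.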
The depositor's hits bear a star; i = inactive; ? = inconclusive; / = not tested or not shown; [ ] = dose if it differs, or a comment. Compounds with a hit are over-represented: about 1.7% of the library has one in this group of screens. Unless noted, calls follow the shape of the dose curve; as a rule, active = well fitted curve in the direction sought with a large enough effect; inconclusive = small, poorly fitted or top-dose-only effect, or another doubt; inactive = no such curve, though single readings can be large; an effect the other way counts as inactive or inconclusive.

SMILES | Pin1 inhibitor | PTHR1 agonist | GLP-1R agonist | HEK293 tox | miR-21 act | GLP1R inv ag
Cc1cc(Br)c2c(c1)C(O)(N1CCCCC1C)C(=O)N2 (stereo not given) | -5.2% | i | 7.3% | -8.2% | -9.8% | 11.2µM*
CN(CCCCCCCCC(=O)/C=N/O)Cc1ccccc1 | -2.3% | i | -6.9% | -28.0% | 10.5% | 13.5%
CCOC(=O)c1cc(-c2ccccc2)n(CCC(=O)NCCc2ccccc2)c1C | 3.8% | -9.7% | / | 4.0% | 11.4% | ?
C/C(Nc1ccc(Cl)c(Cl)c1)=C1/CCOC1=O | / | -22.4% | -0.4% | 14.3% | / | ?
COc1cccc(NC(=O)C(NCCC(C)C)c2ccccc2)c1 (stereo not given) | ? | -26.1% | 6.5% | -1.1% | -1.3% | ?
COCCN(Cc1ccccc1)C(=O)c1cccc(S(=O)(=O)N2CCN(Cc3ccccc3)CC2)c1 | / | -44.6% | 4.3% | 2.3% | / | 14.1µM*
Cc1ccc2nc(COc3ccccc3NC(=O)c3ccc(F)cc3)cc(=O)n2c1 | -7.7% | ? | / | 27.7% | -1.2% | 17.4%
COc1ccc(Cl)cc1NC(=O)CN1C(=O)C(C)(C)c2cc(S(=O)(=O)N3CCCCC3)ccc21 | 8.9% | i | / | -19.6% | 7.8% | 11.2µM*
COc1cc2c(cc1OC)n(CC(=O)c1cc(C)ccc1C)c(=O)n1nc(CCn3nc(C)cc3C)nc21 | -0.2% | -21.6% | / | 10.2% | -2.7% | -63.7%
C=Cc1nc(Nc2cc(F)cc(F)c2)nc(NC2CCCC2)n1 | -0.3% | / | / | / | / | /
CC(C)C(=O)NCCc1nc2ccccc2n1CCCOc1ccc(Cl)cc1 | -8.9% | -19.9%[57.5 µM] | 8.3% | ? | 18.2% | ?
COc1ccccc1C1c2[nH]c3ccccc3c2C[C@H]2C(=O)N(C3CCN(Cc4ccccc4)CC3)CC(=O)N12 (stereo not given in full) | 31.1% | i | -1.1% | -7.4% | 20.4% | 5.62µM*
COc1ccc(OC)c(NC(=O)CSc2nnc(C3CCCCC3)n2-c2ccccc2)c1 | -4.9% | i | 6.1% | 2.0% | 10.6% | 3.98µM*
COc1ccc(N2CCN(C(c3ccccc3)c3nnnn3C(C)C)CC2)cc1 (stereo not given) | 0.7% | / | / | / | / | /
CC(=O)N(CCCc1ccc(C(C)(C)C)cc1)CCCN(C)C | 2.4% | i | -1.5% | 3.4% | -20.5% | ?
O=c1c2ccccc2nc2sc(Nc3cccc(N4CCNCC4)c3)nn12 | 21.4% | / | / | / | / | /
Nc1ncc(-c2ccc(F)cc2)nc1N1CCN(CCO)CC1 | / | -2.7% | 7.5% | 1.9% | / | 24.3%
O=C(O)CN=C(NS(=O)(=O)c1ccc(Cl)cc1)c1ccc(F)cc1 | -1.6% | -0.6% | -3.9% | -2.4% | 0.1% | -5.3%
COc1ccc(N(CC(O)Cn2c3ccccc3c3ccccc32)S(=O)(=O)c2ccccc2)cc1 (stereo not given) | ? | i | -8.6% | 10.3% | 16.6% | 11.2µM*
Cc1ccc(-c2nnc(Nc3ccc(Br)cc3)c3ccccc23)cc1S(=O)(=O)N1CCOCC1 | 11.7% | i | -8.6% | -1.1% | 5.7% | ?
CC1COC(=O)C(NNc2ccc(Cl)c(Cl)c2)=N1 (stereo not given) | -1.7% | -4.2% | -0.6% | ? | -1.9% | 2.24µM*
COc1ccc(NC(C)=O)cc1NC(=O)CSc1nnc(C2CCCCC2)n1N | 1.3% | -18.3% | 0.2% | -0.4% | 1.7% | 12.3%
CCC(CC)C(=O)Nc1nnc(S(=O)(=O)N(C)c2cc(C)cc(C)c2)s1 | 44.7% | -18.5% | / | -0.9% | 17.7% | ?
COc1cccc(C2c3[nH]c4ccccc4c3C[C@H]3C(=O)N(C4CCN(Cc5ccccc5)CC4)CC(=O)N23)c1 (stereo not given in full) | 18.6% | -18.8% | -3.0% | -16.5% | 19.8% | 2µM*
O=C(CSc1nc2ccc(NC(=O)CSc3nnnn3-c3ccccc3)cc2s1)Nc1ccccc1 | 55.8% | i | 1.9% | 10µM* | -14.3% | ?
SMILES | Pin1 inhibitor | PTHR1 agonist | GLP-1R agonist | HEK293 tox | miR-21 act | GLP1R inv ag
CC(C)(C)c1ccccc1Nc1nc(C#N)nc(NC2CCCC2)n1 | 6.9% | / | / | / | / | /
O=C(Cn1ncc2c3ccccc3n(Cc3ccc(F)cc3)c2c1=O)N1CCN(c2ncccn2)CC1 | 35.1% | -9.4% | 0.1% | -13.6% | 18.5% | 12.6µM*
COc1cc2ncnc(N(C)Cc3cccs3)c2cc1-c1ccc2c(c1)OCO2 | 5.8% | / | / | / | / | /
COc1ccc(Cl)cc1NC(=O)CN1CCc2ccccc21 | 5.2% | -19.9% | 15.1% | 0.0% | -2.6% | 10µM*
CN(C)CCCNC(=S)N1CCC(C(=O)c2ccc(Cl)cc2)CC1 | / | -31.0% | 3.7% | 7.2% | / | 2µM*
COc1c(C(CC(C)C)OC(C)=O)ccc2c1C(=O)OCc1cc(C)cc(O)c1O2 (stereo not given) | 11.1% | -35.2% | 3.6% | -2.7% | ? | 10µM*
CCc1nn(CCCC(=O)N2CCN(c3cccc(C)c3C)CC2)c(=O)c2cc3occc3n12 | 10.8% | -95.3% | 24.4% | -4.7% | -1.7% | 11.2µM*
COc1ccc(Cn2c(SCC(=O)N3CCN(c4ccc(F)cc4)CC3)nc3ccccc32)cc1 | ? | i | / | -9.7% | -1.8% | -21.0%
C[C@H](CO)N1C[C@H](C)[C@@H](CN(C)S(=O)(=O)c2ccc(F)cc2)Oc2c(NC(=O)Nc3ccc(C(F)(F)F)cc3)cccc2C1=O | 1.9% | -10.9% | -3.5% | -13.9% | / | ?
COc1ccc2c(c1OC)C(=O)N1c3ccccc3C(=O)N(Cc3ccco3)C21 (stereo not given) | 77.9% | / | / | / | / | /
COc1ccc(C2c3[nH]c4ccccc4c3C[C@H]3C(=O)N(C4CCN(Cc5ccccc5)CC4)CC(=O)N23)cc1OC (stereo not given in full) | 8.0% | i | -4.7% | -15.9% | 16.7% | 12.6µM*
CCCCCCC(O)(c1ccccc1)C(CN1CCOCC1)c1ccccc1 (stereo not given) | -2.9% | -4.9% | -1.2% | ? | 17.3% | 3.55µM*
COc1ccc(Cl)cc1NC(=O)CN(C)CC(=O)Nc1ccc(C)cc1Br | 5.7% | -30.2% | 21.1% | -10.8% | -0.9% | 7.94µM*

Screening data as filed in PubChem.
